# IL1B secr inh: inhibitors of inflammasome signaling (IL-1 beta secretion); THP-1 LPS/ATP IL-1B secretion, AlphaLISA, 16 h; stronger effect = lower value; activity change, % at 57.5 µM; 360,000 compounds, 4.7% hits; in the data active = activity change below about -50%; inconclusive = mostly about -30% to -49%
#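 THP-1 cells pretreated 1 hr with compounds (up to 57.5 uM final), then stimulated with LPS (250 ng/mL final) plus ATP (1.25 mM final); secreted IL-1B measured by AlphaLISA after 16 hr, decreased signal indicating inhibition.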
# DT40 TDP1 CPT: DT40-hTDP1 cell growth loss with CPT | chicken DT40 Tdp1-/-;hTDP1 cells + 20 nM CPT, ATP luminescence, 48 h | 420,000 compounds, 12% hits | AID 686979 | Potency, µM (top dose mostly 46.2 µM), inactives show top-dose activity change, negative = growth inhibition, actives largely listed as inhibitors; also: potency is read from the fitted curve at half-maximal effect; nearly all actives have a fitted effect of over 55% in size
#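 Cell growth measured by CellTiter-Glo luminescence after a minimum 48 h, 37 C compound exposure with 20 nM CPT in Tdp1-knockout DT40 cells stably expressing hTDP1, seeded 400/well; qHTS titration format.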
# TDP1 cell noCPT: qHTS for Inhibitors of human tyrosyl-DNA phosphodiesterase 1 (TDP1): qHTS in cells in absence of CPT. DT40 Tdp1-/- hTDP1 cells, no CPT, ATP luminescence, 48 h. Potency, µM (highest dose often 46.2 µM), inactives show at the top dose activity change, negative = growth inhibition, usual class: inhibitors. 420,000 compounds, 15% hits; also: potency is read from the fitted curve at half-maximal effect; nearly all actives have a fitted effect of over 55% in size
#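 Growth of hTDP1-complemented DT40 Tdp1-knockout cells is measured by ATP luminescence after at least 48 hr compound exposure at 37 °C, with DMSO substituting for the 20 nM CPT used in the parallel screen.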
# HT1080NT lethal: kills 2HG-producing HT-1080-NT fibrosarcoma cells. 360,000 compounds, 1.6% hits. HT-1080-NT fibrosarcoma viability, CellTiter-Glo ATP luminescence, 48 h. Potency, µM (titrated, usually from 46.1 µM), without a hit: top-dose activity, negative = less viability, usual class: cytotoxic;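 also: NT is the 2HG producing partner of a matched IDH1 knockdown line; potency is read from the fitted curve at half-maximal effect; 0% = DMSO-treated cells and -100% = media-only wells without cells; nearly all actives have a fitted effect of over 55% in size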
#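 A 48-hour cytotoxicity screen used HT-1080-NT cells plated 2 hours before compound delivery. ATP-based CellTiter-Glo luminescence measured viability, normalized to DMSO and no-cell controls.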
# HT1080 IDH1KD tx: kills HT-1080 cells with IDH1 knockdown; 360,000 compounds, 2% hits; HT-1080 IDH1 knockdown viability, ATP luminescence, 48 h; Potency, µM (doses to about 46.1 µM), for the others: at the top dose activity, negative = toxicity, usual class: cytotoxic;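 also: potency is read from the fitted curve at half-maximal effect; 0% = DMSO wells and -100% = cell-free medium wells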
#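 HT-1080-IDH1KD cells (IDH1 knocked down), 750/well in RPMI with 5% FBS, treated with compound 48 h at 37 degrees C. Viability by CellTiter-Glo luminescence, normalised to DMSO and no-cell wells; concentration-response curves classed.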
# * hit, by the source's call; u = inconclusive; x = no result shown. An excerpt weighted towards active compounds, which were near 19% of everything screened. Unless noted, calls follow the shape of the dose curve; as a rule, active = well fitted curve in the direction sought with a large enough effect; inconclusive = small, poorly fitted or top-dose-only effect, or another doubt; inactive = no such curve, though single readings can be large; an effect the other way counts as inactive or inconclusive. Unless noted, % is scaled to controls: 0 for no effect and ±100 for the full control effect.
SMILES,IL1B secr inh,DT40 TDP1 CPT,TDP1 cell noCPT,HT1080NT lethal,HT1080 IDH1KD tx
CCO[C@@H]1OC(C(=O)N2CCCCCCC2)=C[C@H](c2csc3ccccc23)[C@H]1CCCO,u,21µM*,23µM*,9%,1%
COc1cccc(/C=N/NC(=O)NC23CC4CC(CC(C4)C2)C3)c1O,-12,-27%,u,u,18µM*
O=C(NCc1ccco1)c1cccc2c1C(=O)c1ccc(N3CCC(N4CCCCC4)CC3)cc1S2(=O)=O,-22,19%,-6%,5%,1%
O=C(CN1C(=O)C2(SCC(=O)N2c2ccc(F)cc2)c2ccccc21)NC1CCCCC1 (stereo not drawn),x,-23%,-21%,x,x
O=C(CCNC(=O)N1CC(=O)Nc2ccccc21)NCc1ccc(Cl)cc1,23,2%,-14%,7%,0%
CSc1nc2ccccc2cc1/C=C(\C#N)c1cccc(C)c1,-1,u,u,u,5.2µM*
Cn1c(=O)[nH]c(=O)c2c1nc(CN1CCN(c3cccc(Cl)c3)CC1)n2Cc1ccccc1Cl,17,u,15µM*,7%,0%
O=c1c(N2CCN(c3cccc(C(F)(F)F)c3)CC2)csc2ccccc12,x,21µM*,26µM*,x,x
CCCCN1CC(C)(C)[C@H](CC(=O)NC)C1=O,12,9%,-5%,18%,3%
CC(=O)Nc1cccc(-c2ccnc3c2CC(C(=O)Nc2ccc(Cl)cc2)O3)c1 (stereo not drawn),u,16µM*,16µM*,u,21µM*
CCC(C(N)=NCCc1ccc(OC)c(OC)c1)c1ccccc1 (stereo not drawn),-3,15µM*,8.2µM*,-18%,-27%
O=C(/C=C\NCC(=O)c1ccccc1)c1ccc2ccccc2c1,-54*,-29%,u,0%,11%
O=C(c1ccccc1Br)N1CCN(c2ccccn2)CC1,8,24%,12%,-18%,-15%
O=C(CNC(=O)c1sc2ccccc2c1Cl)NCc1ccc(F)cc1,-7,u,-28%,-14%,-11%
CC1(C(=O)NS(=O)(=O)c2ccc(F)cc2F)CCN1C(=O)c1ccccc1CCc1ccccc1 (stereo not drawn),23,u,u,-2%,-10%
COc1ccc(NC(=O)CN2CCN(Cc3ccccc3)S2(=O)=O)c(OC)c1,x,-1%,-24%,x,x
CCCSc1nn2c(=O)c3ccccc3nc2s1,15,18µM*,-22%,-2%,-11%
CCC(C)OC(=O)C[N+](C)(C)CCOC1CC2CCC1(C)C2(C)C (stereo not drawn),-28,1.2µM*,1.5µM*,-15%,-24%
O=C(NC1CC1)c1sc2cc(Cl)ccc2c1Cl,-6,u,12µM*,7%,6%
COc1ccc(NS(=O)(=O)c2cc(NC(=O)c3ccccc3F)ccc2N2CCCC2)cc1,-23,u,u,-12%,0%
COc1cc(=O)n2c(c1C(=O)NC(C)c1ccco1)CCN(C(=O)c1ccc3c(c1)OCCO3)CC2 (stereo not drawn),x,-5%,-5%,x,x
N/C(=N\N=C\c1ccc(Cl)cc1)N/N=C/c1ccc(Cl)cc1,x,u,-21%,x,x
C/C=C(/C)C(=O)OC(C)(C)[C@@H]1Cc2c(ccc3ccc(=O)oc23)O1,6,18µM*,u,6%,11%
Cc1cccc(NC2=CC(c3cccc(Br)c3)N(c3cccc(C)c3)C2=O)c1 (stereo not drawn),x,u,8.2µM*,x,x
COc1ccccc1OCCNC(=O)CCC(=O)N1CCOCC1,12,1%,1%,2%,0%
SMILES,IL1B secr inh,DT40 TDP1 CPT,TDP1 cell noCPT,HT1080NT lethal,HT1080 IDH1KD tx
COc1cccc(C(NC(C)=O)c2nc(-c3cccc4cccnc34)cs2)c1 (stereo not drawn),38,u,u,14%,1%
Cc1ccc2c(c1)C(c1ccccc1)N(C(=O)c1ccc(Br)cc1)CC(=O)N2 (stereo not drawn),-27,5%,10%,19%,7%
Cn1c(=O)c2sccc2n(Cc2cccc(Br)c2)c1=O,8,12µM*,u,2%,-5%
Cc1ccc(C(C(=O)NC2CCCC2)N(C(=O)Cc2cccs2)c2cccc(C)c2C)o1 (stereo not drawn),10,21µM*,16µM*,-6%,-24%
Cc1cc(N)ccc1NC(=O)CN1CCCC1,16,-6%,18%,17%,6%
CN(Cc1ccccc1)c1nc(-c2cccc([N+](=O)[O-])c2)nc2ccccc12,-16,18µM*,18µM*,27%,20%
CCCCSc1n[nH]c(=S)c2nc[nH]c12,9,u,u,-3%,2%
CCOc1ccc(OCCC(=O)OCC(=O)NC2CCCC2)cc1,13,-8%,-13%,8%,16%
COc1ccc(N2CCN(C(=O)c3ccc(Oc4ccc(C(F)(F)F)cn4)cc3)CC2)cc1,-3,u,23µM*,6%,-16%
CC(C)Cn1c(N)c(C(=O)COC(=O)CC23CC4CC(CC(C4)C2)C3)c(=O)n(C)c1=O,u,7.3µM*,7.3µM*,u,u
CC1(C(=O)Nc2ccc3c(c2)OCCO3)CCN1Cc1ccc2ccccc2c1 (stereo not drawn),-21,u,-64%,u,u
CCn1c(=O)cc(SCC(=O)N2CCN(c3ccccn3)CC2)c2ccccc21,-14,2%,u,-1%,-4%
